Screens deposited in PubChem by Columbia University Molecular Screening Center.
Shown is part of a subset that was picked to be rich in hits.
VCAM1 TNFa pot – enhances TNF alpha induced VCAM1 expression in HUVEC; HUVEC TNFa-stimulated VCAM-1 immunofluorescence, high-content imaging; scaled per plate to unstimulated/TNFa-only wells; activation, % at 2 µM; 93,000 tested, 0.19% active; AID 808;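 active means activation above the screen mean plus 3 SD, with well images confirming the hit on visual review, cut at about 28% in these data, passing the limit was not always enough; inconclusive means activation above that limit but images do not confirm it; inactive means activation not above that limit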;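 further: signal is the number of cytoplasmic VCAM-1 stained grains per positive cell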
VCAM1 pot confirm – enhancers of VCAM1 induction in HUVEC – imaging, triplicate retest, confirmation. HUVEC TNFa-stimulated VCAM-1 immunofluorescence imaging. activation, % at 2 µM. 230 tested, under 10 active. AID 1034. shares compounds with VCAM1 TNFa pot;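 active means activation above 30% in triplicate retests at 2 µM, then confirmed by visual review of the well images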;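 further: scaled per plate between unstimulated and TNFa-stimulated DMSO control wells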
* hit, by the source's call; ? = inconclusive.

SMILES	VCAM1 TNFa pot	others
COc1ccc(S(=O)(=O)NCC2CCC(C(=O)N3CCC4(CC3)OCCO4)CC2)cc1 (stereo not given)	?	VCAM1 pot confirm=-16.9
Cc1cc(C)cc(NC(=O)CN2CCc3ccccc3C2)c1	-1.3
Cc1ccc(S(=O)(=O)NCCCNC(=O)c2ccccc2)cc1	2.1
CCCc1cc(C(N)=O)c(NC(C)=O)s1	30.1
O=C1/C(=C/c2cccc3ccccc23)CCCc2ccccc21	32.9
COc1ccc(/C=N/n2c(-c3ccco3)nc3ccccc3c2=O)cc1	2.9
O=C(CSc1cccc2cccnc12)OCC(=O)c1ccccc1	-9.0
Cn1c(SCC(=O)NCc2ccc(F)cc2)nc2ccccc21	49.9*	VCAM1 pot confirm=-2.1
CCOC(=O)/C(=C\c1ccccc1)C(=O)c1cc(C(C)=O)c(Nc2ccccc2)s1	67.6*	VCAM1 pot confirm=-12.6
CCCc1ccc(-c2cc(NC(=O)CSc3n[nH]c(N)n3)n(-c3ccccc3)n2)cc1	-14.3
COc1ccc(OC)c2c(C)cc(N3CCN(C(=O)c4ccc(F)cc4)CC3)nc12	18.4
c1ccc(-c2nnc(CSc3nncs3)o2)cc1	-93.2
CON1C(=O)CN(C(C)=O)C1c1ccc(Cl)cc1Cl (stereo not given)	-4.4
COc1ccccc1C(=O)NC(CCSC)C(=O)NCC(c1ccco1)N(C)C (stereo not given)	10.0
c1ccc(-n2ncc3c(NCc4ccco4)ncnc32)cc1	-5.5
O=C(CN1C(=O)NC2(CCCCCCC2)C1=O)NCc1ccc2c(c1)OCO2	51.2*	VCAM1 pot confirm=-11.4
CCCC(C(=O)NC1CCCC1)N(CCCN1CCOCC1)C(=O)c1snc(C(N)=O)c1N (stereo not given)	-78.3
O=C(O)C1C2CCC(O2)C1C(=O)NCc1ccncc1 (stereo not given)	0.7
O=CN(Cc1ccco1)C1(C(=O)NC2CCCCC2)CCCCC1	36.6*	VCAM1 pot confirm=-3.9
CCCCN(C)C(=O)C1CCC(=O)N(c2cc(OC)c(OC)c(OC)c2)C1c1ccc(OC)cc1 (stereo not given)	-1.3
C=CCNc1oc(-c2ccc(OC)cc2)nc1C#N	44.8*	VCAM1 pot confirm=-10.1
CCCn1c(NC(=O)C2COc3ccccc3O2)nc2ccccc21 (stereo not given)	-7.9
O=C(NN1C(=O)c2ccccc2NC1c1ccccn1)c1ccc(Br)cc1 (stereo not given)	-9.5
CCC(C)NC(=O)C1CCN(S(=O)(=O)CC)CC1 (stereo not given)	-0.5
O=C(Nc1ccc(N2CCN(C(=O)c3ccco3)CC2)c(Cl)c1)c1cc2ccccc2o1	?	VCAM1 pot confirm=-11.1
SMILES	VCAM1 TNFa pot	others
CC(C)(C)NC(=O)C(=O)NNC(=O)C12CC3CC(CC(C3)C1)C2	-4.7
CC(Oc1ccc(Cl)cc1Cl)C(=O)Nc1ccc2oc(-c3ccncc3)nc2c1 (stereo not given)	5.9
CCOC(=O)N1CCN(C(=O)C2CCC(CNS(=O)(=O)c3ccccc3)CC2)CC1 (stereo not given)	-9.7
Cn1c(=O)c(C(=O)c2ccccc2)nc2ccccc21	-7.1
O=C(NCc1ccco1)c1ccc(CS(=O)(=O)Cc2ccc(Cl)cc2)o1	-92.8
COc1cc(C2CC(=O)C=C(O)C2)cc(OC)c1OC (stereo not given)	16.1
CCn1c(SCC(=O)N2CCN(c3ccccc3)CC2)nnc1-c1c[nH]c2ccccc12	-7.4
CC(NCc1ccc2c(c1)OCO2)C(=O)NC1CCCc2ccccc21 (stereo not given)	-97.3
CCNc1nc(NC(C)C)nc(Oc2ccc(OCCOc3ccc(C)cc3)nn2)n1	38.4*	VCAM1 pot confirm=2.0
O=C(Cn1c(=O)sc2ccccc21)Nc1ccc(S(=O)(=O)N2CCCCC2)cc1	12.2
Cc1nc2ccccc2n1CC(=O)NCc1ccccc1	-7.9
CCOC(=O)c1c(N)sc(-c2ccccc2)c1C	45.3*	VCAM1 pot confirm=-10.1
COc1cc(NC(=S)NC(=O)c2ccc(C)cc2C)ccc1NC(=O)c1cccs1	-5.1
CSc1nnc(-c2ccc(NC(=O)CCc3ccccc3)cc2)n1C	?	VCAM1 pot confirm=-5.2
CCCCOc1ccc(NC(=O)CSc2nnnn2C)cc1	2.2
Cn1c(=O)c2c(-c3ccncc3)c3c(nc2n(C)c1=O)-c1ccccc1C3=O	19.8
CCN(Cc1ccccc1)C(=O)Cn1c(=O)n(CC(=O)NCc2ccco2)c(=O)c2sccc21	-9.1
CCOc1ccc(-c2nc(C#N)c(NCC(C)C)o2)cc1	2.1
Cc1ncoc1C(=O)Nc1nccs1	4.4
CCOC(=O)C(C)n1cnc2c(cnn2-c2ccc(Cl)cc2)c1=O (stereo not given)	-2.6
CC(C)(C)n1[nH]c2c3c(ccc2c1=O)C(=O)c1ccccc1C3=O	37.0*	VCAM1 pot confirm=-3.7
CCCOc1ccc(CC(=O)NCc2ccco2)cc1OC	-1.7
CC1CCCCN1C(=O)Cn1cc(C(=O)c2ccco2)c2ccccc21 (stereo not given)	-16.3
CCOC(=O)C1=NN(c2ccccc2C)C2=NC(C)=C(C(=O)OC)C(c3cccs3)N12 (stereo not given)	14.8
Cn1c2c(c(=O)n(C)c1=O)CN(Cc1ccc3c(c1)OCO3)CN2	14.6
SMILES	VCAM1 TNFa pot	others
COC(=O)c1nnn(CC(=O)Nc2cccc(Cl)c2)c1C(=O)OC	0.2
CCCCOCCCNC(=O)c1cccs1	-89.5
O=C(CCCSc1nc2ccccc2s1)NC1=NCCS1	-14.2
O=C(CSc1nnc(COc2ccccc2)n1Cc1ccco1)Nc1ccc2c(c1)OCCO2	-32.2
O=C(O)c1cn(-c2ccccc2)nc1-c1ccncc1	5.4
CC(=O)NC(Cc1ccccc1)C(=O)N1CCN(C(=O)c2cccs2)CC1 (stereo not given)	-6.8
CN(C)C(=O)c1ccccc1-c1ccccc1	8.0
COC(=O)c1sc(=S)n(-c2cccc(Cl)c2)c1N	-7.9
C=CCNc1sc(C(=O)c2ccccc2)c(N)c1C#N	-4.9
Cn1ccnc1C(=O)c1cc(=O)c2ccccc2o1	7.6
CCOC(=O)c1[nH]c2ccc(OC)cc2c1C	-4.2
CC1=CC(C)(C(Cl)Cl)C(C)=CC1=O (stereo not given)	-12.1
Cc1ccccc1CSCCNC(=O)CCSc1ccccc1	8.6
CC1CCCCC1NC(=O)c1ccc2c(c1)[nH]c(=O)n2C1CCCC1 (stereo not given)	-0.2
O=C(COc1cccc(Oc2ccccc2)c1)Nc1ncccn1	-9.5
CCN(CC)C(=O)N1CCC(NC(=O)c2ccc(C(C)(C)C)cc2)CC1	1.7
CCOC(=O)Cc1nnc(NC(=O)CC)s1	-1.4
COc1ccc(C(=O)N[C@H](C(=O)NCC2CCCCC2)C(C)C)cc1	-18.3
CCCCP(=O)(CCCC)Cc1ccccc1O	-6.2
O=C(CN1CCN(CC(=O)Nc2ccccc2Cl)CC1)Nc1ccc2c(c1)OCCO2	-8.5
CCOC(=O)C1CCCN(S(=O)(=O)c2ccc(F)c(C(=O)Nc3ccc(F)c(F)c3)c2)C1 (stereo not given)	-0.6
Cc1nn(-c2ccc(F)cc2)c(Cl)c1/C=C(\CCC(=O)O)c1nc2ccccc2s1	-9.4
CCOCCCNC(=O)C(NC(=O)c1ccc(=O)[nH]c1)c1ccccc1 (stereo not given)	5.6
O=C(Cn1cnc([N+](=O)[O-])c1)Nc1cc(Oc2ccc(Cl)cc2Cl)cc([N+](=O)[O-])c1	-11.3
COc1ccccc1OCC(=O)Nc1ccc(C(N)=O)cc1	50.7*	VCAM1 pot confirm=-16.1
CC(C)Oc1ccc(C(=O)NCc2ccco2)cc1	0.7
CC(=O)c1ccc(NS(=O)(=O)c2cccc(C)c2)cc1	72.5*	VCAM1 pot confirm=-7.7
COc1ccc(OC)c(/C=C/C(=O)c2ccc(Cl)cc2)c1	-8.4
O=C(Cn1nnc(-c2ccc(S(=O)(=O)N3CCCC3)cc2)n1)NCC1CCCO1 (stereo not given)	-5.7
